Laboratory results taken from the supplement of paper PMC10849652.
Of roughly 7,900 targets only a part is listed; those with a hit were picked by preference. About 0.6% of all pairs of compound and target were hits.

Compound: CC[C@@H]1C(=O)N(C)c2cnc(Nc3ccc(C(=O)N[C@H]4CC[C@H](N5CCN(CC6CC6)CC5)CC4)cc3OC)nc2N1C(C)C [volasertib]
Test: log2 fold change, soluble protein after heating vs DMSO (PISA); higher = thermal stabilisation; K562 cells, 10 uM, 30 min; active = over 0.2 and 3.5 SD of the protein, either way, in both replicates (recomputed)
Summary of the method: (§1)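 K562 cells at 2×10^6 cells/mL were given 10 μM compound for 30 min. Aliquots then went through 3 min of heating across 48°C-58°C, were pooled, and were extracted in PBS with 0.5% NP-40 at 4°C, and the supernatant after 21,000xg for 90 min was quantified by TMTpro 16plex LC-MS/MS with channel sums equalised. Thermal stability relative to control samples, from duplicates, is given as log2 fold change.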

Chain of UniProt P28065 (P28065 whole entry, looked up): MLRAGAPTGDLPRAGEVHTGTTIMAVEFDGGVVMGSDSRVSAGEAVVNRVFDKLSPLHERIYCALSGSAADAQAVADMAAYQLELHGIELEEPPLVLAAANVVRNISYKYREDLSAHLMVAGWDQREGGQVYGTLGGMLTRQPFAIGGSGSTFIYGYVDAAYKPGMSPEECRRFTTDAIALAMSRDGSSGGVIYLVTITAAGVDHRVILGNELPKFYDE
Chain of UniProt Q15173 (Q15173 whole entry, looked up): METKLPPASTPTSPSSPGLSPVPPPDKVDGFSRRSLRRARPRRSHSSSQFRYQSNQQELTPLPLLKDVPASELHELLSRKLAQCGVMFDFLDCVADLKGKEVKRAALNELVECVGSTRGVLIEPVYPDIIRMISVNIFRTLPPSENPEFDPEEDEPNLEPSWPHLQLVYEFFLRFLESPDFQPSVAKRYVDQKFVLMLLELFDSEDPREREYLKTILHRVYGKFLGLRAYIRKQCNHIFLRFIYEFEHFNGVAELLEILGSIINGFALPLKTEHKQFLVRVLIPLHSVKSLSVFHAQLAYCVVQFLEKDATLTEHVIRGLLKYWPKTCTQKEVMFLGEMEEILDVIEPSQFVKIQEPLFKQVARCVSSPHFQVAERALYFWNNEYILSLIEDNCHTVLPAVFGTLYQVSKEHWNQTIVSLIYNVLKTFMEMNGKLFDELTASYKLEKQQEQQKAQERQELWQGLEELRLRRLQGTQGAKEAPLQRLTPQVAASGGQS
Chain of UniProt P27815 (P27815 whole entry, looked up): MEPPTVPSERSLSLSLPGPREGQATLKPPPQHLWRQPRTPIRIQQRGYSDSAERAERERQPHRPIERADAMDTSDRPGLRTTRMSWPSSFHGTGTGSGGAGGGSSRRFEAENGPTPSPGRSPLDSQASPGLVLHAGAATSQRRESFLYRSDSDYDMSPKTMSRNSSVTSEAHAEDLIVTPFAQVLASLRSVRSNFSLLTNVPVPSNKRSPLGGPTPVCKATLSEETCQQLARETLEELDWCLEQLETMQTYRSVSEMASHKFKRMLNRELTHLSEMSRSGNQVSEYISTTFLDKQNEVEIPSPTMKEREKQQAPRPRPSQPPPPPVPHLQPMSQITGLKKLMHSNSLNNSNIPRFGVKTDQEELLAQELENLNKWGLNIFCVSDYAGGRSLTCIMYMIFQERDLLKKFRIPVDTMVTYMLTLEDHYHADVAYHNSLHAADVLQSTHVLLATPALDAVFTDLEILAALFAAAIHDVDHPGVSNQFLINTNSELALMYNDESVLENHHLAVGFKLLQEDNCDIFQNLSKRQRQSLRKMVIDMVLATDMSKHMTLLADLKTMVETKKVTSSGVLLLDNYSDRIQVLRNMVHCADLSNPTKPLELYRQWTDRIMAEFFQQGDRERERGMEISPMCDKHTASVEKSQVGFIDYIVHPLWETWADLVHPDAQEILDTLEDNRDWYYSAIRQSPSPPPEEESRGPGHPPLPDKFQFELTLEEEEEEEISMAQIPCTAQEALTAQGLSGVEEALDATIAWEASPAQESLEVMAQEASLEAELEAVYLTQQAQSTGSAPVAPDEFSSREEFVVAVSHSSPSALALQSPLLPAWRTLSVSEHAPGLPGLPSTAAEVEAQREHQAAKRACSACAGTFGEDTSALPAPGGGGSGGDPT
Chain of UniProt Q96RV3 (Q96RV3 whole entry, looked up): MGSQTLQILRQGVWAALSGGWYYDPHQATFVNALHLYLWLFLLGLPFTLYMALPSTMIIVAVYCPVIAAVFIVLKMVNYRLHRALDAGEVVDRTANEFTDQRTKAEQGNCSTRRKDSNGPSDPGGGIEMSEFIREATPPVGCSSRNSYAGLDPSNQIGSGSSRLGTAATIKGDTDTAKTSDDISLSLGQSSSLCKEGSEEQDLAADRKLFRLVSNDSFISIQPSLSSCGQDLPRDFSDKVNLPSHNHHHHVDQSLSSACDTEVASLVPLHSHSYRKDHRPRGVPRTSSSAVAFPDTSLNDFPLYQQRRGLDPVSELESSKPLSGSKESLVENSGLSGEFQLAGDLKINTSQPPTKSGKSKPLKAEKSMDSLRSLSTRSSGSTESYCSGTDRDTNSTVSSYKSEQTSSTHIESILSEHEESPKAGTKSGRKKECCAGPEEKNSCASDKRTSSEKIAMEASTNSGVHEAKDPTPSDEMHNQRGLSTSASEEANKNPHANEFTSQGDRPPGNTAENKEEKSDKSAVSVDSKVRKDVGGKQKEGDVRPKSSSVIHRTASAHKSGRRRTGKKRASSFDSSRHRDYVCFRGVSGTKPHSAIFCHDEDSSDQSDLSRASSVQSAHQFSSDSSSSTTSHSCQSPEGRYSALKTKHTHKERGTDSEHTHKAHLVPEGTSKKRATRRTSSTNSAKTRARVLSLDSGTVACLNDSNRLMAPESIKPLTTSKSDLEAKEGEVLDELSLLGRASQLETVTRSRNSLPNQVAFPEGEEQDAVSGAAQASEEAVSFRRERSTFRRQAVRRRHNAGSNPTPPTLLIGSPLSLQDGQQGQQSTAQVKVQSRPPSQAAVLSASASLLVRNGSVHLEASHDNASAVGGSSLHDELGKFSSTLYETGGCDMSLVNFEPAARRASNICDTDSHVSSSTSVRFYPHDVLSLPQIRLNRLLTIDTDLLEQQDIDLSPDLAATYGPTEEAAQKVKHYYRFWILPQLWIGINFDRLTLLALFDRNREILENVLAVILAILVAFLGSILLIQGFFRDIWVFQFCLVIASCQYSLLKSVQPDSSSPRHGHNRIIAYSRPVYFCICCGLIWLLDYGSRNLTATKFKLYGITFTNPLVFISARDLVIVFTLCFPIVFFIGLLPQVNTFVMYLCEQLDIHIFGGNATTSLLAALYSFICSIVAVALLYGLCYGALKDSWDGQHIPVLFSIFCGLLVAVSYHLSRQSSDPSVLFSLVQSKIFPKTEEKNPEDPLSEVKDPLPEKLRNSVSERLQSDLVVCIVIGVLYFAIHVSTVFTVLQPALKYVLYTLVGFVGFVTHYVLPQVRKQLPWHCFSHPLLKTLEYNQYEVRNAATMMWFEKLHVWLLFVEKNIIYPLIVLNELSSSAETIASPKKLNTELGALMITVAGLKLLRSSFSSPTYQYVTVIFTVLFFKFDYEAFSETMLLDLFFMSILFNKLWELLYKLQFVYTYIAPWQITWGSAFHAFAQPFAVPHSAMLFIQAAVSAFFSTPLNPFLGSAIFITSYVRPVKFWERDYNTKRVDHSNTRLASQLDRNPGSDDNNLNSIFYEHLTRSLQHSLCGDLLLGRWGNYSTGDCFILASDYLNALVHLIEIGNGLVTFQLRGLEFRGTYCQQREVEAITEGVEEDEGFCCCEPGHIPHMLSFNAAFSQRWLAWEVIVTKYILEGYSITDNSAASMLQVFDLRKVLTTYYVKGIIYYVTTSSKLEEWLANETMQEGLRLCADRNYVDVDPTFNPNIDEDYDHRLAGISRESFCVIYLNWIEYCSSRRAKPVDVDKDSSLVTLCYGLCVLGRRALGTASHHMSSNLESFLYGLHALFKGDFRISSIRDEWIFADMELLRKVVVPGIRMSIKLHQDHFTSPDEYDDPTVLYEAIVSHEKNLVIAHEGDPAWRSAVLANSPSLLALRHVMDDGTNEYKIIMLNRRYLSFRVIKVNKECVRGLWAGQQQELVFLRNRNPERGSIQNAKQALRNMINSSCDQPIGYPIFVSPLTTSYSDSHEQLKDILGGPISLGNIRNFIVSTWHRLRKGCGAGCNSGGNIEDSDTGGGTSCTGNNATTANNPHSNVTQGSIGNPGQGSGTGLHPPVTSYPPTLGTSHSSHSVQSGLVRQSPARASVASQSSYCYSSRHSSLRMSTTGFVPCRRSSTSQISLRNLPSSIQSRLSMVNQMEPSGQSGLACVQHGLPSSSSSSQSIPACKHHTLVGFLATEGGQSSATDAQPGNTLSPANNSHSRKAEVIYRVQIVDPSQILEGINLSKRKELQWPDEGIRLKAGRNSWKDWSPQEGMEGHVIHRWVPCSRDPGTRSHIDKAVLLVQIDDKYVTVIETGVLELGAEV
Chain of UniProt Q02156 (Q02156 whole entry, looked up): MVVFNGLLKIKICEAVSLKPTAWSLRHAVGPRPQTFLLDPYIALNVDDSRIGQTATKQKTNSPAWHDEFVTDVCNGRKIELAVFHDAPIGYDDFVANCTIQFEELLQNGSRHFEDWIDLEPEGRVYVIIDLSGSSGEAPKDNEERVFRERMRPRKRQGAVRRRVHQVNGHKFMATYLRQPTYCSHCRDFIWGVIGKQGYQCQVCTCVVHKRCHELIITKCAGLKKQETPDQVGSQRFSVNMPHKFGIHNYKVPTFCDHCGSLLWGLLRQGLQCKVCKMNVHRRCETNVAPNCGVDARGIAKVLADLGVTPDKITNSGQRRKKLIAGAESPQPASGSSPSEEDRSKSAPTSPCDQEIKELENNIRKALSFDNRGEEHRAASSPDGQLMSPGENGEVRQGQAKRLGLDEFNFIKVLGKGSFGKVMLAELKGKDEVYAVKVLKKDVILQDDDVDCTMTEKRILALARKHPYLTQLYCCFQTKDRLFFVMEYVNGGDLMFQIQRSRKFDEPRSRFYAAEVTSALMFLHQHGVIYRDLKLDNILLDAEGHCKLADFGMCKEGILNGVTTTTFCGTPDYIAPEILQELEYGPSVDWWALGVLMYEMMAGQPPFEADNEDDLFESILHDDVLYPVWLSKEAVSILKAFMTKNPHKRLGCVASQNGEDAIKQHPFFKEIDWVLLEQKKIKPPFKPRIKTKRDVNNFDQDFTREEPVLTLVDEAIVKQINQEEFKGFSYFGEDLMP
Chain of UniProt Q15126 (Q15126 whole entry, looked up): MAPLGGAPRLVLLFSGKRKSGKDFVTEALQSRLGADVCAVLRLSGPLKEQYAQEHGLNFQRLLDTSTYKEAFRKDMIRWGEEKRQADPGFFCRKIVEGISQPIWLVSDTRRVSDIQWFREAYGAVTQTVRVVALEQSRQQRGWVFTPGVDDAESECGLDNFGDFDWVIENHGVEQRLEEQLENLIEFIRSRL
Chain of UniProt O43924 (O43924 whole entry, looked up): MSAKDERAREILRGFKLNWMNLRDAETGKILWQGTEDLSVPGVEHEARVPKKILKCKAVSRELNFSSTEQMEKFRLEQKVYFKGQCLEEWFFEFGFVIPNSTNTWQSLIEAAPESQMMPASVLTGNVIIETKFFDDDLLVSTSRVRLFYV

For PCNX1 (UniProt Q96RV3), which log2 fold change is on record?
Its log2 fold change is 0.132 (inactive).

Which log2 fold change does the source give for PCBP2 (UniProt F8VRH0) here?
Its log2 fold change is -0.051 (inactive).

With PPP2R5B (UniProt Q15173) as the target, how does the log2 fold change read?
Its log2 fold change is -0.173 (inactive).

How did the log2 fold change turn out when PTEN isoform 2 (UniProt P60484) was run?
The log2 fold change was 0.05 (inactive).

Which log2 fold change does the source give for PHLDB1 isoform 2 (UniProt Q86UU1) here?
The log2 fold change was -0.222 (inactive).

How did the log2 fold change turn out when PHC3 isoform 7 (UniProt Q8NDX5) was run?
Its log2 fold change is -0.163 (inactive).

How did the log2 fold change turn out when PSMC1 (UniProt G3V4X1) was run?
The log2 fold change was 0.141 (inactive).

With POLR2E (UniProt P19388) as the target, how does the log2 fold change read?
Its log2 fold change is -0.067 (inactive).

Which log2 fold change does the source give for PIAS4 (UniProt Q8N2W9) here?
The log2 fold change was -0.406 (inactive).

Which log2 fold change does the source give for PRR14L (UniProt Q5THK1) here?
Its log2 fold change is 0.218 (inactive).

With PHRF1 (UniProt Q9P1Y6) as the target, how does the log2 fold change read?
Its log2 fold change is 0.373 (inactive).

How did the log2 fold change turn out when PSMA3 (UniProt G3V4X5) was run?
The log2 fold change was 0.139 (inactive).

Which log2 fold change does the source give for PSMB9 (UniProt P28065) here?
Its log2 fold change is 0.008 (inactive).

With PIGH (UniProt Q14442) as the target, how does the log2 fold change read?
The log2 fold change was -0.008 (inactive).

Which log2 fold change does the source give for PDE4A (UniProt P27815) here?
Its log2 fold change is -0.331 (inactive).

For PUF60 isoform 2 (UniProt Q9UHX1), which log2 fold change is on record?
The log2 fold change was -0.372 (inactive).

PRKCE (UniProt Q02156) was tested. Which log2 fold change did it give?
The log2 fold change was -0.125 (inactive).

Which log2 fold change does the source give for PSD3 (UniProt Q9NYI0) here?
The log2 fold change was -0.108 (inactive).

How did the log2 fold change turn out when POLR2M (UniProt Q6EEV4) was run?
Its log2 fold change is 0.009 (inactive).

For PSMA3 (UniProt H0YJ03), which log2 fold change is on record?
The log2 fold change was 0.076 (inactive).

With PCF11 (UniProt O94913) as the target, how does the log2 fold change read?
The log2 fold change was -0.114 (inactive).

Compound: CC[C@H](C)N1C=C(C2=C(C=C(C=C21)C3=CN=C(C=C3)N4CCNCC4)C(=O)NCC5=C(C=C(NC5=O)C)C)C
Test: as above
Summary of the method: as §1

Which log2 fold change does the source give for PCNX1 (UniProt Q96RV3) here?
Its log2 fold change is -0.004 (inactive).

Which log2 fold change does the source give for PCBP2 (UniProt F8VRH0) here?
Its log2 fold change is 0.165 (inactive).

For PPP2R5B (UniProt Q15173), which log2 fold change is on record?
The log2 fold change was 0.021 (inactive).

With PMVK (UniProt Q15126) as the target, how does the log2 fold change read?
Its log2 fold change is 0.069 (inactive).

For PHLDB1 isoform 2 (UniProt Q86UU1), which log2 fold change is on record?
Its log2 fold change is -0.06 (inactive).

For PHC3 isoform 7 (UniProt Q8NDX5), which log2 fold change is on record?
The log2 fold change was 0.178 (inactive).

For PSMC1 (UniProt G3V4X1), which log2 fold change is on record?
Its log2 fold change is -0.01 (inactive).

POLR2E (UniProt P19388) was tested. Which log2 fold change did it give?
The log2 fold change was 0.018 (inactive).

With PDE6D (UniProt O43924) as the target, how does the log2 fold change read?
The log2 fold change was -0.179 (inactive).

With PMS2CL (UniProt Q68D20) as the target, how does the log2 fold change read?
Its log2 fold change is -0.126 (inactive).

How did the log2 fold change turn out when PRR14L (UniProt Q5THK1) was run?
Its log2 fold change is -0.088 (inactive).

Which log2 fold change does the source give for PAN2 (UniProt Q504Q3) here?
The log2 fold change was 0.167 (inactive).

For PPP1R12B isoform 6 (UniProt O60237), which log2 fold change is on record?
Its log2 fold change is 0.088 (inactive).

Which log2 fold change does the source give for PCBP2 (UniProt F8VZX2) here?
The log2 fold change was 0.075 (inactive).

With PRKCE (UniProt Q02156) as the target, how does the log2 fold change read?
The log2 fold change was 0.099 (inactive).

For PSD3 (UniProt Q9NYI0), which log2 fold change is on record?
The log2 fold change was 0.061 (inactive).

POLR2M (UniProt Q6EEV4) was tested. Which log2 fold change did it give?
The log2 fold change was 0.002 (inactive).

Compound: CC[C@H](C)[C@@H](C(=O)N[C@@H]([C@@H](C)O)C(=O)N[C@@H](CC(C)C)C(=O)[C@]1(CO1)C)NC(=O)[C@H]([C@@H](C)CC)N(C)C(=O)C [epoxomicin]
Test: as above
Summary of the method: as §1

How did the log2 fold change turn out when PCNX1 (UniProt Q96RV3) was run?
Its log2 fold change is -0.017 (inactive).

For PCBP2 (UniProt F8VRH0), which log2 fold change is on record?
The log2 fold change was -0.252 (inactive).

How did the log2 fold change turn out when PMVK (UniProt Q15126) was run?
Its log2 fold change is 0.003 (inactive).

For PHLDB1 isoform 2 (UniProt Q86UU1), which log2 fold change is on record?
Its log2 fold change is 0.061 (inactive).

PHC3 isoform 7 (UniProt Q8NDX5) was tested. Which log2 fold change did it give?
Its log2 fold change is 0.254 (inactive).

How did the log2 fold change turn out when POLR2E (UniProt P19388) was run?
The log2 fold change was 0.065 (inactive).

With PIAS4 (UniProt Q8N2W9) as the target, how does the log2 fold change read?
The log2 fold change was 0.11 (inactive).

With PDE6D (UniProt O43924) as the target, how does the log2 fold change read?
The log2 fold change was 0.105 (inactive).

With PMS2CL (UniProt Q68D20) as the target, how does the log2 fold change read?
Its log2 fold change is 0.126 (inactive).

For PSMB9 (UniProt P28065), which log2 fold change is on record?
Its log2 fold change is 0.049 (inactive).

How did the log2 fold change turn out when PIGH (UniProt Q14442) was run?
Its log2 fold change is -0.128 (inactive).

Which log2 fold change does the source give for PDE4A (UniProt P27815) here?
The log2 fold change was -0.124 (inactive).

PRKD2 (UniProt M0R346) was tested. Which log2 fold change did it give?
The log2 fold change was -0.072 (inactive).

PRKCE (UniProt Q02156) was tested. Which log2 fold change did it give?
Its log2 fold change is 0.036 (inactive).

POLR2M (UniProt Q6EEV4) was tested. Which log2 fold change did it give?
Its log2 fold change is 0.154 (inactive).

For PSMC3 (UniProt E9PLG2), which log2 fold change is on record?
Its log2 fold change is -0.273 (inactive).

Compound: CCn1c(C(=O)N(C2CC2)C2CC2)cc2c3c(ncn3C)c(Nc3cc(C)n(C)n3)nc21
Test: as above
Summary of the method: as §1

Which log2 fold change does the source give for PCBP2 (UniProt F8VRH0) here?
The log2 fold change was 0.043 (inactive).

For PPP2R5B (UniProt Q15173), which log2 fold change is on record?
Its log2 fold change is 0.025 (inactive).

With PTEN isoform 2 (UniProt P60484) as the target, how does the log2 fold change read?
The log2 fold change was -0.071 (inactive).

Which log2 fold change does the source give for PMVK (UniProt Q15126) here?
Its log2 fold change is 0.028 (inactive).

How did the log2 fold change turn out when PHLDB1 isoform 2 (UniProt Q86UU1) was run?
Its log2 fold change is -0.02 (inactive).

With PHC3 isoform 7 (UniProt Q8NDX5) as the target, how does the log2 fold change read?
Its log2 fold change is -0.113 (inactive).

PPP2R5C isoform 2 (UniProt Q13362) was tested. Which log2 fold change did it give?
The log2 fold change was -0.099 (inactive).

With PSMC1 (UniProt G3V4X1) as the target, how does the log2 fold change read?
Its log2 fold change is -0.135 (inactive).

How did the log2 fold change turn out when POLR2E (UniProt P19388) was run?
Its log2 fold change is -0.104 (inactive).

PDE4DIP (UniProt E9PS60) was tested. Which log2 fold change did it give?
The log2 fold change was -0.072 (inactive).

PDE6D (UniProt O43924) was tested. Which log2 fold change did it give?
Its log2 fold change is 0.26 (inactive).

PHRF1 (UniProt Q9P1Y6) was tested. Which log2 fold change did it give?
Its log2 fold change is 0.035 (inactive).

For PPP1R12B isoform 6 (UniProt O60237), which log2 fold change is on record?
The log2 fold change was -0.11 (inactive).

How did the log2 fold change turn out when PSMB9 (UniProt P28065) was run?
The log2 fold change was -0.046 (inactive).

PIGH (UniProt Q14442) was tested. Which log2 fold change did it give?
The log2 fold change was 0.022 (inactive).

PCBP2 (UniProt F8VZX2) was tested. Which log2 fold change did it give?
The log2 fold change was 0.073 (inactive).

With PUM1 (UniProt Q14671) as the target, how does the log2 fold change read?
The log2 fold change was -0.01 (inactive).

PDE4A (UniProt P27815) was tested. Which log2 fold change did it give?
The log2 fold change was 0.099 (inactive).

For PRKCE (UniProt Q02156), which log2 fold change is on record?
The log2 fold change was -0.054 (inactive).

With PRKX (UniProt P51817) as the target, how does the log2 fold change read?
The log2 fold change was -0.019 (inactive).

With POLR2M (UniProt Q6EEV4) as the target, how does the log2 fold change read?
Its log2 fold change is 0.027 (inactive).
